Drawing on PubChem BioAssay (EPA / NIEHS), this text covers outcome and AC50 for 40 molecules.

Values joined by “and” are separate entries in the source; they are usually repeats but may differ in a detail not shown here. Equal entries are not always repeated. Active and inactive are the calls of the source. Rule for the calls: active = hit-call score of the fitted dose curve at least 0.9, where 1 is the maximum; inactive = score below 0.9.

Read-out in the experiment: Interleukin-1 alpha (IL1a), IL1A (gene 3552)
As to the kind of experiment: BSK_BE3C_IL1a: BioMAP Diversity Plus: BE3C Assay for Interleukin-1 alpha (IL1a) Biomarker Activity (AID 2283016). The note with it: primary human bronchial epithelial cells; actives raise or lower the signal. As to the method: BSK_BE3C is a cell-based, multiplexed-readout assay that uses bronchial epithelial cell, a human lung primary cell, with measurements taken at 24 hours after chemical dosing in a 96-well plate.BSK_BE3C_IL1a is an assay component measured in the BSK_BE3C assay. It measures IL-1a antibody related to regulation of gene expression using ELISA technology.Data from the assay component BSK_BE3C_IL1a was analyzed into 1 assay endpoint. This assay endpoint, BSK_BE3C_IL1a, was analyzed with bidirectional fitting relative to DMSO as the negative control and baseline of activity. Using a type of binding reporter, gain or loss-of-signal activity can be used to understand changes in the signaling as they relate to the gene IL1A. Furthermore, this assay endpoint can be referred to as a primary readout, because this assay has produced multiple assay endpoints where this one serves a signaling function. To generalize the intended target to other relatable targets, this assay endpoint is annotated to the cytokine intended target family, where the subfamily is interleukins.
The levels of cell surface (or secreted, indicated by the prefix "s") biomarker endpoints were measured by ELISA. Overt cytotoxicity to cells in confluent adherent cultures (all systems other than the BT system) was assessed by measuring total protein levels using sulforhodamine B (SRB) staining in parallel cultures at the time of biomarker measurements, indicated as SRB endpoints. For proliferation assays for adherent cell types, individual cell types are cultured at sub-confluence and relative cell numbers quantified by SRB staining at time points optimized for each system (48 h: 3C and CASM3C systems; 72 h: BT and HDF3CGF systems; 96 h: SAg system). SRB was performed by staining cells with 0.1% SRB after fixation with 10% TCA and reading wells at 560 nm.Viability and proliferation of PBMC (T cells) was quantified by Alamar Blue reduction for the SAg and BT systems. For PBMC viability (referred to as PBMC Cytotoxicity within the assay endpoint names), cells were plated (75,000/well in a 96-well plate) and then chemical samples added for 1 h before addition of activators, SEB and TSST-1 (20 ng/mL final concentration each). Cells were incubated for 90 h. Then, Alamar Blue (20 uL/well) (Invitrogen, Cat DAL1100) was added for 6 h, and the plates were read with a fluorescence microplate reader at 546/580 nm (excitation/emission). For PBMC proliferation, cells were plated and activated as above but incubated for only 16 h prior to addition of Alamar Blue. Plates were read after 6 h.
With `CCC(=NOC/C=C/Cl)C1=C(O)CC(C2CCOCC2)CC1=O` (stereo not given), the result was inactive.
As for `COP(=O)(NC(C)=O)SC` (stereo not given), the outcome was inactive.
For the molecule `COc1ccc(C(=CC(=O)N2CCOCC2)c2ccc(Cl)cc2)cc1OC`, the outcome was inactive.
Same read-out and setting: under `CC(C)[C@H](C(=O)O[C@H](C#N)c1cccc(Oc2ccccc2)c1)c1ccc(Cl)cc1` stands “inactive”.
The same measure, in the same setting: as for `C[N+]1(C)CCCCC1`, the entry is “inactive”.
Still for that read-out and setting: under `CCOP(=O)(NC(C)C)Oc1ccc(SC)c(C)c1` (stereo not given) stands “inactive”; under `CCOP(=O)(OCC)Oc1cc(C)nc(C(C)C)n1`, “inactive”; under `CCc1cccc(C)c1N(C(=O)CCl)C(C)COC` (stereo not given), “inactive”.
For `CN(C)C(=O)Nc1cccc(C(F)(F)F)c1`, the outcome was inactive.
Still for that read-out and setting: under `CNc1cnn(-c2cccc(C(F)(F)F)c2)c(=O)c1Cl` stands “inactive”; under `Cc1nn(-c2cc(NS(C)(=O)=O)c(Cl)cc2Cl)c(=O)n1C(F)F`, “inactive”.
The same measure, in the same setting: as for `CN(C)NC(=O)CCC(=O)O`, the entry is “inactive”; as for `S=C1NCCN1`, “inactive”; as for `CCOP(=S)(OCC)Oc1cc(C)nc(C(C)C)n1`, “inactive”.
The same measure, in the same setting: as for `CN1COCN(Cc2cnc(Cl)s2)C1=N[N+](=O)[O-]`, the entry is “inactive”; as for `O=c1ccc(=O)[nH][nH]1`, “inactive”.
Take `CNC(=O)ON=C(SC)C(=O)N(C)C`: the result was inactive.
The same measure, in the same setting: as for `CC(COc1ccc(Oc2ccccc2)cc1)Oc1ccccn1` (stereo not given), the entry is “inactive”.
Take `CN(C)[C@@H]1C(=O)C(C(N)=O)=C(O)[C@@]2(O)C(=O)C3=C(O)c4c(O)cccc4[C@@](C)(O)[C@H]3[C@H](O)[C@@H]12`: the result was inactive.
On the same count and under the same terms, under `CCOP(=O)(SC(C)CC)N1CCSC1=O` (stereo not given) stands “inactive”.
Same read-out and setting: as for `Cc1cc(C2CC2)nc(Nc2ccccc2)n1`, the entry is “inactive”; as for `CC(C)=CC1C(C(=O)OCN2C(=O)C3=C(CCCC3)C2=O)C1(C)C` (stereo not given), “inactive”; as for `CNC(=O)Oc1cccc2c1OC(C)(C)O2`, “inactive”.
On the same count and under the same terms, as for `CCC(=O)Nc1ccc(Cl)c(Cl)c1`, the entry is “inactive”.
In the case of `CC1(C(=O)Nc2ccc(O)c(Cl)c2Cl)CCCCC1`, the result was inactive.
Consider `CCCOc1nn(C(=O)NS(=O)(=O)c2ccccc2C(=O)OC)c(=O)n1C`, for which the result was inactive.
Same read-out and setting: under `CCOC(=O)CC(SP(=O)(OC)OC)C(=O)OCC` (stereo not given) stands “inactive”; under `CSc1nc(NC(C)C)nc(NC(C)C)n1`, “inactive”.
One may read the AC50 as the concentration giving half of the maximal activity seen. Consider `CC[C@H](C)[C@H]1O[C@]2(C=C[C@@H]1C)C[C@@H]1C[C@@H](C/C=C(\C)[C@@H](O[C@H]3C[C@H](OC)[C@@H](O[C@H]4C[C@H](OC)[C@@H](NC)[C@H](C)O4)[C@H](C)O3)[C@@H](C)/C=C/C=C3\CO[C@@H]4[C@H](O)C(C)=C[C@@H](C(=O)O1)[C@]34O)O2`, for which the AC50 is 7.71 µM (active).
On to `O=C(O)c1cc(Oc2ccc(C(F)(F)F)cc2Cl)ccc1[N+](=O)[O-]`, for which the result was inactive.
On the same count and under the same terms, under `CSc1nnc(C(C)(C)C)c(=O)n1N` stands “inactive”; under `CCOC(=O)COc1cc(-c2nn(C)c(OC(F)F)c2Cl)c(F)cc1Cl`, “inactive”; under `CCNc1nc(Cl)nc(NC(C)(C)C#N)n1`, “inactive”.
As to `CC(=NC#N)N(C)Cc1ccc(Cl)nc1`, the result was inactive.
Still for that read-out and setting: as for `CC(C)N(C(=O)SCC(Cl)=C(Cl)Cl)C(C)C`, the entry is “inactive”; as for `COc1cccc(C(=O)NN(C(=O)c2cc(C)cc(C)c2)C(C)(C)C)c1C`, “inactive”; as for `CCCSP(=O)(OCC)Oc1ccc(Br)cc1Cl` (stereo not given), “inactive”.
`O=[N+]([O-])c1cc(C(F)(F)F)c(Cl)c([N+](=O)[O-])c1Nc1ncc(C(F)(F)F)cc1Cl`: the AC50 is 1.95 µM (active) and 6.28 µM (active).
With `CCCCOC(=O)c1ccccc1C(=O)O`, the result was inactive.
As for `FC(F)C(F)(F)OCC(Cn1cncn1)c1ccc(Cl)cc1Cl` (stereo not given), the result was inactive.
